These sequences were tested against PUM1 PUF domain R5-RSN (Homo sapiens, UniProt Q14671 828-1176, C1007R;R1008S;Q1011N) (assay: yeast three-hybrid, YBZ-1, SC-Leu-His + 0.5 mM 3-AT, 4 days). Conditions: tags: N-Gal4 AD-HA kept; label: inside an RPR1-promoter hybrid RNA with tandem MS2 sites; ssRNA.
Method in brief: (§1)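 A centromeric plasmid in strain YBZ-1 co-expressed Pumilio-1 PUF domain libraries, randomized at the three base-contacting residues of each repeat, with matching RNA elements; the strain carries a LexA–MS2 coat fusion and a HIS3 reporter. After four days on SC-Leu (input) or SC-Leu-His + 0.5 mM 3-AT (selection), the repeat regions were PCR-amplified and Illumina-sequenced. The interaction score is the log change in variant frequency from input to selection, using log2 and a pseudocount of 1 where absent.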

Row | Sequence | binding signal
1 | GGCUAGAACUAGUGGAUCCCCCGGCGCCCGGCGGCUCGAGCCCGGGUAAGUGUAAAUAGUCUGCAUGCCGCCGGGCGCCAUGCCUGCAGGUCGACUCUAGAAAACAUG | 0.8 log2 enrichment (interaction score)
2 | GGCUAGAACUAGUGGAUCCCCCGGCGCCCGGCGGCUCGAGCCCGGGUAAGUGUCAAUAGUCUGCAUGCCGCCGGGCGCCAUGCCUGCAGGUCGACUCUAGAAAACAUG | 3.76 log2 enrichment (interaction score)
3 | GGCUAGAACUAGUGGAUCCCCCGGCGCCCGGCGGCUCGAGCCCGGGUAAGUGUUAAUAGUCUGCAUGCCGCCGGGCGCCAUGCCUGCAGGUCGACUCUAGAAAACAUG | 3.26 log2 enrichment (interaction score)

These sequences were tested against PUM1 PUF domain R4-SCS (Homo sapiens, UniProt Q14671 828-1176, N971S;H972C;Q975S) in the same assay as above. Conditions: tags: N-Gal4 AD-HA kept; label: inside an RPR1-promoter hybrid RNA with tandem MS2 sites; ssRNA.
Method in brief: as §1

Row | Sequence | binding signal
4 | GGCUAGAACUAGUGGAUCCCCCGGCGCCCGGCGGCUCGAGCCCGGGUAAGUGUAAAUAGUCUGCAUGCCGCCGGGCGCCAUGCCUGCAGGUCGACUCUAGAAAACAUG | 2.13 log2 enrichment (interaction score)
5 | GGCUAGAACUAGUGGAUCCCCCGGCGCCCGGCGGCUCGAGCCCGGGUAAGUGUACAUAGUCUGCAUGCCGCCGGGCGCCAUGCCUGCAGGUCGACUCUAGAAAACAUG | 0.74 log2 enrichment (interaction score)
6 | GGCUAGAACUAGUGGAUCCCCCGGCGCCCGGCGGCUCGAGCCCGGGUAAGUGUAUAUAGUCUGCAUGCCGCCGGGCGCCAUGCCUGCAGGUCGACUCUAGAAAACAUG | 1.72 log2 enrichment (interaction score)

What follows are sequences tested against PUM1 PUF domain R5-MRE (Homo sapiens, UniProt Q14671 828-1176, C1007M;Q1011E) in the same assay as above. Conditions: tags: N-Gal4 AD-HA kept; label: inside an RPR1-promoter hybrid RNA with tandem MS2 sites; ssRNA.
Method in brief: as §1

Row | Sequence | binding signal
7 | GGCUAGAACUAGUGGAUCCCCCGGCGCCCGGCGGCUCGAGCCCGGGUAAGUGUAAAUAGUCUGCAUGCCGCCGGGCGCCAUGCCUGCAGGUCGACUCUAGAAAACAUG | 1.14 log2 enrichment (interaction score)
8 | GGCUAGAACUAGUGGAUCCCCCGGCGCCCGGCGGCUCGAGCCCGGGUAAGUGUGAAUAGUCUGCAUGCCGCCGGGCGCCAUGCCUGCAGGUCGACUCUAGAAAACAUG | 2.77 log2 enrichment (interaction score)
9 | GGCUAGAACUAGUGGAUCCCCCGGCGCCCGGCGGCUCGAGCCCGGGUAAGUGUUAAUAGUCUGCAUGCCGCCGGGCGCCAUGCCUGCAGGUCGACUCUAGAAAACAUG | 0.96 log2 enrichment (interaction score)

— paper PMC8384837, “Expanding the binding specificity for RNA recognition by a PUF domain”
